The values below come from PubChem BioAssay (NCATS).

Inconclusive results are not listed. The source made the active and inactive calls. The call rests on the fitted dose curve; in most records, active means well fitted cell-killing curve with a large enough effect; inconclusive means small, poorly fitted or top-dose-only effect; inactive means flat fitted curve, though single readings scatter.
Potency means the concentration at half of the fitted maximal effect.

The nature of this test: Cell Viability - LYMP2-007 (AID 979).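 Further: cells exposed to compound for 24 h before reading; nearly all actives have a fitted effect of over 60% in size.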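 On activity change, negative = cytotoxicity: 0% = DMSO only and the negative end = 92 µM tetraoctylammonium bromide.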 The following applies: LYMP2-007 lymphoblastoid cell viability; series mostly up to 92.2 µM; activity change, negative = cytotoxicity: at the top concentration. The source says:
NIH Chemical Genomics Center [NCGC]
NIH Molecular Libraries Screening Centers Network [MLSCN]
National Institutes of Environmental Health Sciences [NIEHS]
National Toxicology Program [NTP]
We have developed a 1536-well cell-based assay for quantitative high throughput screening (qHTS) against a number of cell lines to determine in vitro cytotoxicity of small molecules. This particular assay uses a human lymphoblastoid cell line (LYMP2-007) purchased from Coriell Institute for Medical Research.
NCGC Assay Protocol Summary:
The CellTiter-Glo luminescent cell viability assay (Promega) is a homogeneous method to measure the number of viable cells in culture. The end point readout of this assay is based on quantitation of intracellular ATP, an indicator of metabolic activity, using the luciferase reaction. Luciferase catalyzes the oxidation of beetle Luciferin to oxyluciferin and light in the presence of ATP. The luminescent signal is proportional to amount of ATP present.
Using the CellTiter-Glo luminescent cell viability assay, the amount of cellular ATP was measured in the lymphoblastoid cell line with complete culture medium following compound treatment for 24 hours. The assay was performed in opaque white Kalypsys 1536-well plates. In the screen, tetraoctylammonium bromide was used as positive control. Library compounds were measured for their ability to cause acute toxicity in the cell line, as reflected by a decrease in intracellular ATP levels, in a concentration-dependent manner. […] AC50 values were determined from concentration-response data modeled with the standard Hill equation.
qHTS protocol for CellTiter Glo lymphoblastoid cellular assay
[Step] [Parameter] [Value] [Description]
1. Reagent; 5 uL; 2500 lymphoblastoid cells/well
2. Time; 5 hr; 37 C incubation
4. Controls; 23 nL; Tetraoctylammonium bromide 6.4pM to 92 uM
5. Time; 24 hr; 37 C incubation
6. Reagent; 5 uL; CellTiter Glo reagent
7. Time; 30 min; Room Temperature
8. Detection; Luminescence; Viewlux plate reader
Keywords: cell viability, cytotoxicity, lymphoblastoid cell line, luminescence, NTPHTS, NTPHTS_NCGC, NIEHS, DSSTox, MLSMR, MLSCN, NIH Roadmap, qHTS, NCGC
Consider `CCOCCOC(C)=O`, for which the “activity change, negative = cytotoxicity” value was -6.11% (inactive).
As to `COc1ccc(C(c2ccc(OC)cc2)C(Cl)(Cl)Cl)cc1`, the Potency result was “inactive”.
Regarding `CCOP(=O)(NC(C)C)Oc1ccc(SC)c(C)c1` (stereo unspecified), the “activity change, negative = cytotoxicity” value was -11.1% (inactive).
Regarding `Nc1ccc(Sc2ccc(N)cc2)cc1`, the “activity change, negative = cytotoxicity” value is -5.16% (inactive).
In the case of `O=S(=O)(c1ccc(Cl)cc1)c1ccc(Cl)cc1`, the Potency result was “inactive”.
With `O=[N+]([O-])c1cc([N+](=O)[O-])c2ccccc2c1`, the “activity change, negative = cytotoxicity” value is -6.57% (inactive).
Same read-out and setting: under `CCCCOC(=O)c1ccccc1C(=O)OCc1ccccc1` stands 0.254% (inactive); under `c1cc2ccc3cccc4ccc(c1)c2c34`, 5.04% (inactive); under `Nc1ccc(Cl)cc1N`, -6.13% (inactive).
Still for that read-out and setting: the result for `OCCCBr` reads 2.16% (inactive); that for `O=[N+]([O-])c1c2ccccc2cc2ccccc12`, 2.54% (inactive).
Same read-out and setting: under `CC(C)(O)C(=O)Nc1ccc([N+](=O)[O-])c(C(F)(F)F)c1` stands -19.8% (inactive); under `O=C(O)COc1ccccc1`, -1.21% (inactive); under `CCCCCCCCc1ccc(O)cc1`, -7.91% (inactive).
On to `Cc1cc(O)ccc1Cl`, for which the “activity change, negative = cytotoxicity” value was -4.82% (inactive).
The same measure, in the same setting: the result for `CCCCC(CC)COC(=O)c1ccccc1C(=O)OCC(CC)CCCC` (stereo unspecified) reads -12.5% (inactive).
In the case of `COC(C)(C)CCCC(C)C/C=C/C(C)=C/C(=O)OC(C)C` (stereo unspecified), the “activity change, negative = cytotoxicity” value is -12% (inactive).
In the case of `CC(=O)[O][Hg][c]1ccccc1`, the Potency was 1 µM (active).
Take `O=[N+]([O-])c1c(Cl)c(Cl)cc(Cl)c1Cl`: the “activity change, negative = cytotoxicity” value is -4.75% (inactive).
On the same count and under the same terms, the result for `Nc1ccc(Cl)cc1` reads -1.09% (inactive); that for `CN(C)NC(=O)CCC(=O)O`, -2.19% (inactive); that for `C=CC(=O)NCNC(=O)C=C`, -8.04% (inactive).
For the compound `C1CCC(NC2CCCCC2)CC1`, the Potency result is “inactive”.
In the case of `Nc1ccc([N+](=O)[O-])cc1`, the “activity change, negative = cytotoxicity” value was 5.11% (inactive).
The same measure, in the same setting: under `O=C(O)C(Cl)Cl` stands -5.98% (inactive); under `CN(C)[C@@H]1C(=O)C(C(N)=O)=C(O)[C@@]2(O)C(=O)C3=C(O)c4c(O)cccc4[C@@](C)(O)[C@H]3[C@H](O)[C@@H]12`, -15.5% (inactive).
